HT1080 IDH1KD tx: qHTS for induction of synthetic lethality in tumor cells producing 2HG: qHTS for the HT-1080-IDH1KD cell line. HT-1080 IDH1 knockdown viability, ATP luminescence, 48 h. actives 2% (n = 360,000). Potency, µM (doses to about 46.1 µM), most hits filed as cytotoxic
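Knockdown cells (IDH1KD HT-1080) received compounds 2 h after plating at 750 cells/well and were kept 48 h at 37 °C in 5% FBS RPMI. A CellTiter-Glo luminescence read gave % activity for curve fitting.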
HT1080-NT tox: qHTS for induction of synthetic lethality in tumor cells producing 2HG: qHTS for the HT-1080-NT fibrosarcoma cell line; HT-1080-NT fibrosarcoma viability, CellTiter-Glo ATP luminescence, 48 h; Potency, µM (doses to about 46.1 µM), usual class: cytotoxic; actives 1.6% (n = 360,000);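 further: NT is the 2HG producing partner of a matched IDH1 knockdown line; nearly all actives have a fitted effect of over 55% in size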
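Compounds were tested in concentration-response format on HT-1080-NT cells for 48 hours at 37 degrees C. Cell viability came from CellTiter-Glo luminescence; curves were classified by r2, response magnitude and activity.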
ALOX12 inh: Primary qHTS assay for inhibitors of human arachidonate 12S-lipoxygenase (ALOX12): Round 2; purified 12hLO, xylenol orange hydroperoxide absorbance; Potency, µM (titrated, usually from 108 µM), usual class: inhibitors; actives 1.1% (n = 580,000); AID 1671190, 2021
Target sequence (P18054 whole entry, looked up): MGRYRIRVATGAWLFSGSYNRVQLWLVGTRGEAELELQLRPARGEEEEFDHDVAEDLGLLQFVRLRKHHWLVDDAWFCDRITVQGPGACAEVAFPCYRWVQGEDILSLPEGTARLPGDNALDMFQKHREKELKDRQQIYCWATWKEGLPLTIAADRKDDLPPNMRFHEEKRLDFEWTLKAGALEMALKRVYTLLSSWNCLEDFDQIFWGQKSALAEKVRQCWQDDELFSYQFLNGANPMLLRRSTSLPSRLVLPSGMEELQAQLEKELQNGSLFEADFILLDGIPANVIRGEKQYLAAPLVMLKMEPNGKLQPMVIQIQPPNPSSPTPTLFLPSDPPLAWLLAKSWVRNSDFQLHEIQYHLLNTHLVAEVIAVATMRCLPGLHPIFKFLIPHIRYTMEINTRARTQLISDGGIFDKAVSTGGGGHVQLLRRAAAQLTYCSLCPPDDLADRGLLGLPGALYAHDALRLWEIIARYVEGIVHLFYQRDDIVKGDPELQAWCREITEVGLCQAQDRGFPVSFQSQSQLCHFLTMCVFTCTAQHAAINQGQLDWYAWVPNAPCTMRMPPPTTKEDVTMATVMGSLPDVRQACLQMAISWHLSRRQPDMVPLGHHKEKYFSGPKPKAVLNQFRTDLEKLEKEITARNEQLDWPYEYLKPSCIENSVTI
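Hydroperoxide product was detected by ferrous iron/xylenol orange as the 573 to 405 nm absorbance ratio. Arachidonic acid at 40 uM (final) was turned over for 30 min at room temperature by 150 nM human 12hLO, pH 7.0 Hepes buffer, after 15 min compound preincubation.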
IL-1B inflam inh: qHTS for Inhibitors of Inflammasome Signaling: IL-1-beta AlphaLISA Primary Screen; THP-1 LPS/ATP IL-1B secretion, AlphaLISA, 16 h; hits give low values; activity change, % at 57.5 µM; actives 4.7% (n = 360,000); in the data active means activity change below about -50%; inconclusive means mostly about -30% to -49%
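THP-1 cells pretreated 1 hr with compounds (up to 57.5 uM final), then stimulated with LPS (250 ng/mL final) plus ATP (1.25 mM final); secreted IL-1B measured by AlphaLISA after 16 hr, decreased signal indicating inhibition.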
DT40 TDP1 no CPT: qHTS for Inhibitors of human tyrosyl-DNA phosphodiesterase 1 (TDP1): qHTS in cells in absence of CPT | DT40 Tdp1-/- hTDP1 cells, no CPT, ATP luminescence, 48 h | actives 15% (n = 420,000) | Potency, µM (top dose mostly 46.2 µM), hits mostly inhibitors; further: nearly all actives have a fitted effect of over 55% in size
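Luminescent ATP content (CellTiter-Glo) served as the growth readout. Knockout chicken DT40 cells expressing human TDP1 were exposed to compounds without camptothecin for a minimum 48 hr at 37 °C.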
DT40 TDP1 CPT: qHTS for Inhibitors of human tyrosyl-DNA phosphodiesterase 1 (TDP1): qHTS in cells in presence of CPT; chicken DT40 Tdp1-/-;hTDP1 cells + 20 nM CPT, ATP luminescence, 48 h; Potency, µM (highest dose often 46.2 µM), hits mostly inhibitors; actives 12% (n = 420,000); AID 686979, 2013; further: nearly all actives have a fitted effect of over 55% in size
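Chicken DT40 Tdp1-/- cells complemented with human TDP1, 400 cells/well, exposed to compounds plus 20 nM camptothecin for at least 48 h at 37 C; viability read as ATP content by CellTiter-Glo luminescence.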
Hits are given with their value; . = inactive; ? = inconclusive; / = no result shown; ! = not active in a repeat. Many of the other results were omitted from the sample, so hits are more common in it than they were. Unless noted, the call rests on the fitted dose curve; in most records, active means well fitted curve in the direction sought with a large enough effect; inconclusive means small, poorly fitted or top-dose-only effect, or another doubt; inactive means no such curve, though single readings can be large; an effect the other way counts as inactive or inconclusive.

SMILES	HT1080 IDH1KD tx	HT1080-NT tox	ALOX12 inh	IL-1B inflam inh	DT40 TDP1 no CPT	DT40 TDP1 CPT
CNC(=O)NC(=O)C(C)Sc1nc(C2CC2)nc2ccccc12 (stereo not drawn)	/	/	.	/	/	/
CCC(C)NS(=O)(=O)c1ccc(C(=O)Nc2ccc3ccccc3n2)cc1 (stereo not drawn)	/	/	.	/	/	/
COc1ccc([C@H]2C[C@@H](n3cc(C4CC4)nn3)[C@H](O)CN2CC2CCCCC2)cc1	?	?	.	-55	21µM	?
CCCOc1cccc(C2C(C(=O)c3cccs3)=C(O)C(=O)N2Cc2cccnc2)c1 (stereo not drawn)	?	.	.	.	16µM	?
CC(=O)N1CCN(C(=O)c2ccc3nc(C)c(C)nc3c2)CC1	/	/	.	/	/	/
CC(C)C(NC(=O)c1ccccc1I)c1cccs1 (stereo not drawn)	/	/	.	/	/	/
Cc1ccc([N+](=O)[O-])cc1-c1[nH]c(-c2ccc(O)c(O)c2)nc1-c1ccccc1	.	.	?	.	16µM	16µM
O=C(c1ccc(Cl)c([N+](=O)[O-])c1)N(Cc1cccc(Cl)c1)C1CCS(=O)(=O)C1 (stereo not drawn)	.	.	.	-93.2	?	?
COc1ccc(CN2CCCN(CC(=O)Nc3cc(C)ccc3C)S2(=O)=O)cc1	/	/	.	/	21µM	21µM
COC(=O)CSc1nc(COc2ccccc2)nc2ccccc12	.	.	?	.	.	.
Cc1csc(NC(=O)CCc2nc(-c3ccsc3)no2)n1	/	/	.	/	/	/
NC(=O)c1cnn2c(-c3cccc(C(F)(F)F)c3)ccnc12	.	.	.	/	.	.
CCCOc1ccc(C2C(C(=O)c3ccc(C)o3)=C(O)C(=O)N2Cc2ccco2)cc1OCC (stereo not drawn)	.	.	?	.	23µM	?
CCOc1ccc(-c2cc3c(=O)n(CCNC(=O)C4(c5ccccc5)CC4)ccn3n2)cc1	/	/	.	/	/	/
Cc1ccc(C(=O)Nc2cccc(-c3nc4ccccc4o3)c2)c(Cl)c1	/	/	.	/	.	.
CCC(C)NC(=O)c1sc2nc(C)c(C(=O)Nc3ccc(C)cc3C)c(-c3ccc(NC(C)=O)cc3)c2c1N (stereo not drawn)	/	/	.	/	?	20.6µM
Nc1nnc(SCC(=O)Nc2sc3c(c2C(=O)c2ccccc2)CCCC3)s1	.	.	.	.	16µM	?
CC1=C(C#N)C(=O)NC(=O)/C1=C\c1ccc(-c2cc(C)c(C)cc2[N+](=O)[O-])o1	.	.	.	.	?	?
COc1ccccc1N1CCN(C(=O)c2oc3ccccc3c2NC(=O)C(C)Oc2ccccc2)CC1 (stereo not drawn)	/	/	.	/	16µM	?
CCCCN(C)CCNC(=O)c1cc2cc3ccc(OC)cc3nc2o1	.	.	.	?	.	.
COc1cc(CN2CCC3(CCN(CC4CC4)CC3)C(CO)C2)ccc1F (stereo not drawn)	/	/	.	/	/	/
COc1ccc(Br)c(C(=O)Oc2ccccc2OC)c1	/	/	.	/	/	/
Cc1ccc(NC(=O)C2Cn3cccc3C(=O)N2)cc1F (stereo not drawn)	/	/	.	/	/	/
CCCOc1cccn2c(N(C)C(=O)c3ccccc3F)c(CC)nc12	.	?	.	.	?	?
CNC(=O)/C=C1\NC(C)(C)Cc2ccccc21	?	?	.	.	.	.
SMILES	HT1080 IDH1KD tx	HT1080-NT tox	ALOX12 inh	IL-1B inflam inh	DT40 TDP1 no CPT	DT40 TDP1 CPT
COc1ccc(C)cc1NC(=O)CSc1nc(=O)n(Cc2ccccn2)c2c1CCC2	/	/	.	/	21µM	?
Cn1c(=O)c2c(nc(NCCCn3ccnc3)n2Cc2ccc(F)cc2)n(C)c1=O	/	/	.	/	/	/
O=C(Nc1cccc(S(=O)(=O)NC2=NCCCCC2)c1)c1cc(-c2ccncc2)nc2ccccc12	.	.	.	?	23µM	?
CCOc1cc(C(=O)N(C)Cc2cc3cc(OC)ccc3[nH]c2=O)cc(OCC)c1OCC	.	.	2µM!	.	.	.
CN(CC(=O)Nc1cccc(Cl)c1)S(=O)(=O)c1ccc2[nH]c3c(c2c1)CCCC3	/	/	?	/	23.1µM	?
CC1CN=C(c2ccc(Cl)cc2)c2c3ccccc3[n+]([O-])n21 (stereo not drawn)	/	/	.	/	/	/
Cc1nc2ccc(S(=O)(=O)Nc3ccccc3C)cc2s1	?	?	.	.	18µM	?
COc1ccc(OC)c(NS(=O)(=O)c2ccc(N3CCCC3=O)cc2)c1	0.52µM	0.52µM	.	.	0.37µM	0.52µM
CCOc1ccc(C(=O)N[C@H]2CCOC[C@H]2C2CCOCC2)o1	/	/	.	/	/	/
CC1CCC(NC(=O)c2ccc3ncsc3c2)CC1 (stereo not drawn)	/	/	.	/	/	/
CCCCNC(=O)CSc1nc(CCC)nc2ccccc12	.	.	.	.	23.1µM	23.1µM
Cc1cccc2nc(Cn3c(=O)n(-c4ccccc4)c(=O)c4c5c(sc43)CCC5)cc(=O)n12	/	/	.	/	?	?
Cc1ccc(-c2nnc(C3CN(C(=O)c4ccccc4C)CC34CCOCC4)o2)cc1 (stereo not drawn)	/	/	.	/	/	/
O=C(c1ccc(Cl)c(S(=O)(=O)N2CCc3ccccc3C2)c1)N1CCN(c2ccccc2)CC1	.	.	.	.	?	3.7µM
O=C(Cc1ccc(OCC2CCCCC2)cc1)NO	/	/	/	/	11µM	10µM
